# From PubChem BioAssay AID1491 (National Center for Advancing Translational Sciences (NCATS), 2009)
# Records with an inconclusive call do not appear. Active and inactive are the calls of the source. The call rests on the fitted dose curve; in most records, active means well fitted inhibition curve with a large enough effect in the main read-out, with a control signal flat; inconclusive means small, poorly fitted or top-dose-only effect, or a change in a side signal; inactive means flat fitted curve, though single readings scatter.
# Target: Neuropeptide S receptor (Homo sapiens) (UniProt Q6W5P4)
# Sequence (Q6W5P4 whole entry, looked up): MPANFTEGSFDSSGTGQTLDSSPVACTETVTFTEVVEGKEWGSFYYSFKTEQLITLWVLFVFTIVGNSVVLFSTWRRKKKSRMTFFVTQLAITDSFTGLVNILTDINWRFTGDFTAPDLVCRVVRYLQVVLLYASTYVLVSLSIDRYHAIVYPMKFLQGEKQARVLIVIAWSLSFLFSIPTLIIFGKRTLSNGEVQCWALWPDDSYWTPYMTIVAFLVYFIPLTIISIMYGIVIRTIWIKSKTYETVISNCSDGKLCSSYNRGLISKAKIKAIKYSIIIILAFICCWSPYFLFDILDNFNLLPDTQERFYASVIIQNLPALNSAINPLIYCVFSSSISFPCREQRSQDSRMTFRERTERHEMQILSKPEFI
# Assay: Confirmation Concentration-Response Assay for Antagonists of the Neuropeptide S Receptor: cAMP Signal Transduction;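 on activity change, negative = inhibition: 0% = DMSO with NPS and full inhibition = wells lacking NPS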
# Settings: CHO-NPSR cells, cAMP TR-FRET, antagonist mode; series mostly up to 22.3 µM; activity change, negative = inhibition: at the top concentration
# Procedure, shortened: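 LANCE TR-FRET cAMP read-out: 665/620 nm emission ratio, with the 620 nm donor channel also reported, after 2 h RT detection. Stably transfected CHO-NPSR cells got compound titrations and 100 nM NPS in stimulation reagent for 60 min at 37C. IC50 came from Hill fits.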
# Potency means the concentration at half of the fitted maximal effect.
Compound,Potency,"activity change, negative = inhibition"
N=c1c2c(ccn1-c1ccccc1)Oc1ccc3ccccc3c1C2c1ccccc1 (stereo not given),2510 nM (active),
CCOC(=O)CC(=O)Nc1ncnc2c1C(c1ccccc1)c1c(ccc3ccccc13)O2 (stereo not given),794 nM (active),
COc1ccc(O)c(/C=N/Nc2nc(Nc3ccccc3)nc(-n3nc(C)cc3C)n2)c1,,-1.82% (inactive)
O=C(O)CCCCCNc1nc(=S)[nH]c2ccccc12,,-0.723% (inactive)
O=S1(=O)Nc2c(ccc3cccnc23)-c2ccccc21,4470 nM (active),
Brc1ccc(CSc2ncn[nH]2)cc1,,-6.38% (inactive)
C/C(=N\NC(=S)NC1CCCCC1)c1c(F)cccc1F,,-12% (inactive)
COc1ccc(C(=O)N(Cc2ccco2)Cc2cccs2)c(O)c1,,-4.04% (inactive)
CCOC(=O)c1cnc(Nc2nc3ccccc3o2)nc1CSC(=S)N(CC)CC,,-11.7% (inactive)
c1ccc(-c2ccc(-c3nc(-c4cccnc4)no3)cc2)cc1,,-15.5% (inactive)
Cc1ccc(S(=O)(=O)Nc2cccc3ncccc23)s1,,-10.1% (inactive)
NC(=S)N/N=C/c1ncc(C(F)(F)F)cc1Cl,,-8.43% (inactive)
O=C(c1ccccc1)N(C(=O)c1ccccc1)c1ncnc2c1C(c1ccccc1)c1c(ccc3ccccc13)O2 (stereo not given),3160 nM (active),
CC1CCCc2sc3nc(N4CCN(CCO)CC4)n4ncnc4c3c21 (stereo not given),,17.5% (inactive)
CCOc1ccc(C2c3c(ncn(-c4ccccc4)c3=N)Oc3ccc4ccccc4c32)cc1OCC (stereo not given),2000 nM (active),
C=CCOc1c(Cl)cc(CNc2ccc(N(C)C)cc2)cc1OC,,-13.4% (inactive)
COc1ccc(N(CC(=O)Nc2cccc(SC)c2)S(C)(=O)=O)cc1Cl,,-14.4% (inactive)
CCCCOc1ccc(OCCCN2CCOCC2)cc1,,-6.85% (inactive)
COCCCn1c(SCc2cc(=O)[nH]c3ccccc23)nnc1-c1ccco1,,18.1% (inactive)
O=c1cc(CNCCCO)c2ccccc2[nH]1,,0.391% (inactive)
